# Molecular target: Dickkopf-related protein 1 (Homo sapiens) (UniProt O94907)
# Assay: small molecules binding DKK1 protein – biochemical, small-molecule microarray, 635 nm fluorescence scan, primary screen (AID 1106);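 also: score merges emission near 667 nm with signal to noise over three replicate slides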
# Conditions: higher = more signal
# Sequence of Dickkopf-related protein 1 (Homo sapiens) (O94907 whole entry, looked up): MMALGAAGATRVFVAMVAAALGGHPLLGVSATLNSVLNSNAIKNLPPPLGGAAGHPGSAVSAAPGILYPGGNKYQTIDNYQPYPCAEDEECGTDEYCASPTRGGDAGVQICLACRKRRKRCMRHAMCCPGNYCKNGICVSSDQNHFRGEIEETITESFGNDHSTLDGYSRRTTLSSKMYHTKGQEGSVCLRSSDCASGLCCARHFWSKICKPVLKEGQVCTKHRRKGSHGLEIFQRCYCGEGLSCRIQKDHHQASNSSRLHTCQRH
row,SMILES,composite z-score
1,COC(=O)[C@H]1N=C(c2ccc(OCCCO)cc2)O[C@H]1c1ccccc1CN=[N+]=[N-],-1.56
2,C[N+](C)(C)CCCCNC(=O)[C@H]1C[C@H]2C(=O)NCC(=O)N2[C@H]1c1ccc(O)cc1,1.47
3,CN(C)CCCCCCNC(=O)[C@@H]1C[C@@H]2C(=O)NCC(=O)N2[C@@H]1c1ccc(O)cc1,1.19
4,COc1ccc(C#Cc2ccc3c(c2)[C@]2(C(=O)N3)[C@H](c3ccc(OCCO)cc3)N3[C@H](c4ccccc4)[C@H](c4ccccc4)OC(=O)[C@H]3[C@@H]2C(=O)N2CCN(c3ncccn3)CC2)cc1,0.0015
5,[N-]=[N+]=NCc1ccccc1[C@H]1OC(c2ccc(OCCCO)cc2)=N[C@@]1(Cc1ccccc1)C(N)=O,-0.952
6,C#CCOC(=O)N[C@H](C=CCCCC)c1ccccc1,-0.352
7,COc1cccc(C[C@H]2C[C@@H](CO[Si](C(C)C)(C(C)C)C(C)C)N3C(=O)[C@]4(C(C)=O)O[C@]23[C@H]2C(=O)N(C)C(=O)[C@H]24)c1,0.53
8,C=C(COC)/C(=C/C[C@@H](OC(=O)c1ccncc1)c1cccc(OCCO)c1)c1cc(C(=O)OC)ccc1OC,0.167
9,C[N+](C)(C)CCCC[C@@H]1NC(=O)[C@@H]2C[C@H](C(=O)NCCCCCNC(=O)CS)[C@H](c3cccc(OCCO)c3)N2C1=O,0.585
10,CCCCCCCCCCC(O)C1C=CC2C(=O)NC(=O)C2N1Nc1ccccn1 (stereo unspecified),-0.765
11,CCOC(=O)C[C@H]1[C@H](OC(=O)c2ccc(C(=O)c3ccccc3)cc2)[C@@H](NC(=O)C2CCCCC2)c2cc(OCCCO)ccc2N1C(=O)Cc1ccc(OC)cc1,0.0351
12,COc1ccc([Si](C)(C)[C@@H]2[C@@H](CCO)O[C@]3(C(=O)N(Cc4ccc(N5C(=O)c6ccccc6Oc6ccccc65)cc4)c4ccccc43)[C@H]2C)cc1,-0.815
13,O=C1O[C@@H](c2ccccc2)[C@@H](c2ccccc2)N2[C@@H](c3ccc(O)cc3)[C@]3(C(=O)Nc4ccc(C#CC5(O)CCCCCC5)cc43)[C@@H](C(=O)N3CCN(c4ncccn4)CC3)[C@H]12,0.226
14,COCCCNC(=O)[C@@]1(C)c2ccccc2C(=O)N(c2ccc(C)cn2)[C@H]1c1ccc(CO)cc1,-0.813
15,COc1ccc([Si](C)(C)[C@H]2[C@H](CCO)O[C@@]3(C(=O)N(Cc4cccc(N5CCOC5=O)c4)c4ccccc43)[C@@H]2C)cc1,0.581
16,O=C(N1CCOCC1)[C@@]1(CCS(=O)(=O)c2ccccc2)COC(c2ccc(OCCCO)cc2)=N1,-0.899
17,COCCOC(=O)N1C(=O)[C@@]2(c3cc(C#Cc4ccc(OC)cc4)ccc31)[C@H](C(N)=O)[C@H]1C(=O)O[C@H](c3ccccc3)[C@H](c3ccccc3)N1[C@@H]2c1ccc(OCCO)cc1,0.631
18,C=C[C@H](C)[C@H](OC(=O)Nc1ccc(SC)cc1)c1ccc(O)c2ccccc12,0.159

row,SMILES,composite z-score
1,C=C(CCCC)/C(=C/C[C@H](OC(=O)c1ccncc1)c1ccc(CO)o1)c1cc(C(=O)OC)ccc1OC,0.575
2,CN1C(=O)C2C=CC(C(O)c3cccc4ccccc34)N(NC(=O)OC(C)(C)C)C2C1=O (stereo unspecified),-0.123
3,COc1cc2c(cc1OC)CN(C(=O)[C@@H]1[C@H]3C(=O)O[C@H](c4ccccc4)[C@H](c4ccccc4)N3[C@H](c3ccc(OCCO)cc3)[C@@]13C(=O)Nc1ccc(C#CCCO)cc13)CC2,0.646
4,NCCCCCCNC(=O)[C@H]1C[C@H]2C(=O)N3CCC[C@H]3C(=O)N2[C@H]1c1ccc(O)cc1,0.735
5,C[C@H]1NC(=O)C([C@@H](C)OCc2ccccc2)NC(=O)[C@@]23C(=O)N[C@@H](Cc4ccccc4)C2[C@H](C)[C@@]2(C)O[C@H]2C3/C=C/CC/C=C/CNC1=O (stereo partly specified),0.506
6,O=C1O[C@@H](c2ccccc2)[C@@H](c2ccccc2)N2[C@@H](c3ccc(O)cc3)[C@]3(C(=O)Nc4ccc(C#CC5=CCCCC5)cc43)[C@@H](C(=O)Nc3nc4ccccc4s3)[C@H]12,1.06
7,CC(C)(C)N1CC=CC23O[C@@H]4C=CCCOC(=O)C4[C@H]2C(=O)N(CCCO)[C@@H]3C1=O (stereo partly specified),-0.0177
8,CN(C)CCCCNC(=O)[C@H]1C[C@H]2C(=O)N[C@@H](CCCC[N+](C)(C)C)C(=O)N2[C@H]1c1cccc(OCCO)c1,0.797
9,CCCCC(CC)C(O)C1C=CC2C(=O)NC(=O)C2N1Nc1ccccn1 (stereo unspecified),0.112
10,C[N+](C)(C)CCCCCCNC(=O)[C@@H]1C[C@@H]2C(=O)NCC(=O)N2[C@@H]1c1cccc(OCCO)c1,1.24
11,CCCCC=C[C@@H](NC(=O)CCc1ccccc1)c1ccccc1,0.248
12,C[N+](C)(C)CCCCCCNC(=O)[C@H]1C[C@H]2C(=O)N3CCC[C@H]3C(=O)N2[C@H]1c1cccc(OCCO)c1,0.705
13,COc1cccc(C)c1NC(=O)O[C@H]1[C@H](OC(=O)Nc2ccccc2)[C@H](OC(=O)Nc2ccccc2)[C@@H](OC)O[C@@H]1CO,-0.294
14,CC(C)NC(=O)[C@@]1(Cc2ccccc2I)c2ccccc2C(=O)N(Cc2ccccc2C(F)(F)F)[C@H]1c1ccc(CO)cc1,-0.467
15,COCCCNC(=O)[C@@]1(Cc2ccccc2CN=[N+]=[N-])N=C(c2ccc(OCCCO)cc2)O[C@H]1c1ccccc1N=[N+]=[N-],0.0902
16,C=C(C)[C@@H]1CC=C(C(O)C2C=CC3C(=O)N(C4CCCCC4)C(=O)C3N2Nc2ccc(OC)cc2)CC1 (stereo partly specified),0.21
17,C=CCC(OC(C)=O)[C@@H]1[C@@H](N(Cc2ccc(-c3ccccc3)cc2)C(=O)Cc2ccc(OC)cc2)c2cc(OCCCO)ccc2N1C(=O)c1ccc(-c2ccccc2)cc1 (stereo partly specified),-0.18
18,CC(C)=CCCC(C)=CC(O)C1C=CC2C(=O)N(c3ccccc3)C(=O)C2N1Nc1ccc([N+](=O)[O-])cc1 (stereo unspecified),-0.4
